# Compound activity (PubChem BioAssay)
# The list is not random: actives were taken first. Their share in the collection is about 2.4%.
# WRN helicase inh-1: blocks human WRN helicase | Potency, µM (doses to about 114 µM), for inactives: at the top dose activity change, negative = inhibition, most hits filed as inhibitors | Q14191 | 360,000 compounds, 0.46% hits | AID 651768 | WRN helicase unwinding, fluorescent forked duplex, kinetic; further: on the % scale 0 is the no-effect control and ±100 the full control effect; nearly all actives have a fitted effect of over 55% in size
# Target sequence (Q14191 whole entry, looked up): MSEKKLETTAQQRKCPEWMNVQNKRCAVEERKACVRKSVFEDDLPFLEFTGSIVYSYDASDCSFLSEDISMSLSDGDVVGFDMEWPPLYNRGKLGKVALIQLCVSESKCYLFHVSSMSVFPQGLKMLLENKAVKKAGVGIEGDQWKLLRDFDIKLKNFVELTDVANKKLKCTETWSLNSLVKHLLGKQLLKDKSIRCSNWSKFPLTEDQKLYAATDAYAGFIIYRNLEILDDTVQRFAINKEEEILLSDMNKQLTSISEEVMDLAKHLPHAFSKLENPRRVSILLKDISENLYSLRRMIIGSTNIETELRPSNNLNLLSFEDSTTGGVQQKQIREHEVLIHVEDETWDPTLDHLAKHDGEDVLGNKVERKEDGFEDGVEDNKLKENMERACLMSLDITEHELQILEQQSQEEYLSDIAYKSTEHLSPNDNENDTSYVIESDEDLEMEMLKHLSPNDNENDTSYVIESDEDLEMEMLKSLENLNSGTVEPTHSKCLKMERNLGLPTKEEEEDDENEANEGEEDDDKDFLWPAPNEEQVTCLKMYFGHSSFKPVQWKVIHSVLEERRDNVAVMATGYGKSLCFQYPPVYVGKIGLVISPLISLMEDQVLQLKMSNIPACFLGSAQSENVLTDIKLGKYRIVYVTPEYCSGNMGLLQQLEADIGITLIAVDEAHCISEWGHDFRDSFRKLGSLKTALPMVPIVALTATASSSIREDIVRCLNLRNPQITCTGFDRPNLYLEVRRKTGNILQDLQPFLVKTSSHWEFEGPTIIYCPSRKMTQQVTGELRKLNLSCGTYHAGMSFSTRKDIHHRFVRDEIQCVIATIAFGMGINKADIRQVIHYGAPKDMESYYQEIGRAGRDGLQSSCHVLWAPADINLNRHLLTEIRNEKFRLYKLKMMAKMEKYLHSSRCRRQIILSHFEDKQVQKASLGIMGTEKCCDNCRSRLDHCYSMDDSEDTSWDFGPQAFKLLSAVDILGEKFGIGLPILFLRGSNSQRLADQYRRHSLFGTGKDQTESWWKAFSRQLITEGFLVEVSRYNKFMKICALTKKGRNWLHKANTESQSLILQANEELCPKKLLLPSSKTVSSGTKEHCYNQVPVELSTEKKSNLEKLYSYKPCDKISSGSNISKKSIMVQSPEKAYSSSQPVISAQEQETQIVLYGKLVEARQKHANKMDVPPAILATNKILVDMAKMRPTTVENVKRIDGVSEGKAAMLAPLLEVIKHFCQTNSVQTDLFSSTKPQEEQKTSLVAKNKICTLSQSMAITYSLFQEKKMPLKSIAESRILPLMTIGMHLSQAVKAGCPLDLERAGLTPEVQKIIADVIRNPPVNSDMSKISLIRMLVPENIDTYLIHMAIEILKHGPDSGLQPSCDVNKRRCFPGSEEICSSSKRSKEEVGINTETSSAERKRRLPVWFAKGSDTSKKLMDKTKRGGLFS
#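 Screening of the MLSMR collection measured strand separation of a quenched forked DNA duplex (100 nM) by 20 nM WRN with 2 mM ATP, all final. Compounds were preincubated with enzyme 15 min at room temperature.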
# POLB inh: DNA polymerase beta (human) inhibition; Pol beta primer extension/strand displacement, fluorescence kinetic; Potency, µM (highest dose often 114 µM), inactives show at the highest dose activity change, negative = inhibition, usual class: inhibitors; 340,000 compounds, 1.3% hits; further: on the % scale 0 is the no-effect control and ±100 the full control effect
#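 Curves were derived by four-parameter Hill fits of normalized qHTS data. The kinetic fluorescent primer-extension read was taken at 0 and 10 min after 50 nM substrate, following a 15 min room-temperature preincubation of 10 nM enzyme with compounds.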
# Pol kappa inh-1: inhibitors of human DNA polymerase kappa; Q9UBT6; purified Pol kappa, fluorescent DNA synthesis assay, 10 min; Potency, µM (series often up to 107 µM), without a hit: at the highest dose activity, negative = inhibition, actives largely listed as inhibitors; 400,000 compounds, 0.53% hits; further: on the % scale 0 is the no-effect control and ±100 the full control effect
#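 Pol kappa 10 nM + cpd, 15 min RT; start w/ substrate 50 nM final; fluorescence kinetic read, 0 and 10 min. Neg ctrl: buffer, no enzyme.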
# FEN1 inh-1: blocks human flap endonuclease 1 | AID 588795 | 390,000 compounds, 0.35% hits | Recombinant FEN1 flap cleavage, fluorescence, 15 min | Potency, µM (top dose mostly 114 µM), for the others: top-dose activity change, negative = inhibition, usual class: inhibitors; further: on the % scale 0 is the no-effect control and ±100 the full control effect; nearly all actives have a fitted effect of over 65% in size
#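 Nuclease activity of 10 nM FEN1 was measured after 15 min of room-temperature exposure to titrated compounds, by adding 50 nM flap substrate and reading plates at 0 and 15 min.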
# Pol eta inh-1: blocks human DNA polymerase eta activity. recombinant Pol eta, fluorescent DNA replication assay. 390,000 compounds, 1.2% hits. Potency, µM (series often up to 114 µM), for the others: at the highest dose activity change, negative = inhibition, most hits filed as inhibitors. AID 588591; further: on the % scale 0 is the no-effect control and ±100 the full control effect
#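 Pol eta at 10 nM preincubated with compounds 15 min at room temperature; reaction started with fluorescent substrate (50 nM final) and read kinetically at 0 and 10 min.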
# POLI inh: inhibitors of human DNA polymerase iota. Q9UNA4. Pol iota fluorescent replication assay, 10 min. Potency, µM (doses to about 115 µM), without a hit: top-dose activity, negative = inhibition, hits mostly inhibitors. 390,000 compounds, 1% hits
#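 Pol iota at 10 nM preincubated 15 min with compounds at room temperature; reaction started with fluorescent substrate, 50 nM final. Fluorescence read kinetically at 0 and 10 min; buffer-only wells as negative control.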
# PGK validate: TbPGK inhibition, hit validation. 500 compounds, 79% hits. shares compounds with Pol kappa inh-1. Potency, µM (highest dose often 57.5 µM), for inactives: at the top dose activity change, negative = inhibition, hits mostly inhibitors. TbPGK coupled GAPDH assay, Kinase-Glo luminescence; further: on the % scale 0 is the no-effect control and ±100 the full control effect; nearly all actives have a fitted effect of over 65% in size
# POLI cherry-pick: Human Pol iota inhibitor confirmatory assay; shares compounds with Pol kappa inh-1; Pol iota primer extension, TAMRA/BHQ fluorescence; Potency, µM, usual class: inhibitors; 1,500 compounds, 77% hits; AID 720496
# Pol kappa inh-2: Pol kappa (human) inhibition, cherry-pick confirmation; purified Pol-kappa, fluorescent strand-displacement substrate; Potency, µM, actives largely listed as inhibitors; shares compounds with Pol eta inh-1; 920 compounds, 76% hits
# Pol eta inh-2: confirmation of human DNA polymerase eta inhibitors; Potency, µM, usual class: inhibitors; 2,600 compounds, 64% hits; shares compounds with Pol eta inh-1; Pol eta primer extension, TAMRA/BHQ fluorescence, 10 min
# FEN1 inh-2: confirmation of human FEN1 inhibitors | shares compounds with FEN1 inh-1 | FEN1 flap cleavage, TAMRA/BHQ2 fluorogenic DNA substrate | Potency, µM, actives largely listed as inhibitors | 880 compounds, 79% hits | AID 720498; further: nearly all actives have a fitted effect of over 60% in size
# WRN helicase inh-2: WRN helicase inhibition, cherry-pick retest; shares compounds with WRN helicase inh-1; WRN helicase DNA unwinding, fluorescence kinetic; Potency, µM (highest dose often 57.1 µM), for inactives: top-dose activity, negative = inhibition, hits mostly inhibitors; 610 compounds, 63% hits; AID 720497; further: nearly all actives have a fitted effect of over 65% in size
# TO displacement: binds DNA, flagged in WRN inhibitor counterscreen. shares compounds with WRN helicase inh-1. thiazole orange DNA binding displacement, fluorescence. Potency, µM (titrated, usually from 57.1 µM), for the others: at the top dose activity change, negative = inhibition, hits mostly inhibitors. 610 compounds, 10% hits. AID 720499;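 further: drop in dye fluorescence marks compound binding to DNA; on the % scale 0 is the no-effect control and ±100 the full control effect; nearly all actives have a fitted effect of over 60% in size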
# BLM helicase inh: blocks human BLM helicase in WRN counterscreen. shares compounds with WRN helicase inh-1. Recombinant BLM helicase DNA unwinding, red fluorescence. Potency, µM (titrated, usually from 57.1 µM), for inactives: top-dose activity change, negative = inhibition, usual class: inhibitors. 610 compounds, 60% hits. AID 720503; further: nearly all actives have a fitted effect of over 60% in size
# Numbers without * were called inactive; i = inactive; ? = inconclusive; . = no result given; [ ] = dose if it differs, or a comment. The call rests on the fitted dose curve; in most records, active means well fitted curve in the direction sought with a large enough effect; inconclusive means small, poorly fitted or top-dose-only effect, or another doubt; inactive means no such curve, though single readings can be large; an effect the other way counts as inactive or inconclusive. Potency means the concentration at half of the fitted maximal effect.
SMILES,WRN helicase inh-1,POLB inh,Pol kappa inh-1,FEN1 inh-1,Pol eta inh-1,POLI inh,POLI cherry-pick,Pol eta inh-2,FEN1 inh-2,WRN helicase inh-2,TO displacement,BLM helicase inh,others
O=C1NC(=S)N(C2CC2)C(=O)/C1=C/c1ccc2c(c1)CCN2CCCCl,3µM*,20µM*,40µM*,?,7.9µM*,22µM*,15*,19*,76*,12µM*,?,7.6µM*,
CN1CC[C@@]2(CCCN(C(=O)c3ccncc3)C2)C1,.,.,-3%[60.1 µM],.,.,.,.,.,.,.,.,.,
Cc1cc(/C=C2\C(=O)NC(=O)N(Cc3ccccc3)C2=O)c(C)n1-c1ccc(Cl)c(C(=O)O)c1,28µM*,3.5µM*,18µM*,79µM*,1.8µM*,8.9µM*,24*,21*,?,6.8µM*,-12%,1.9µM*,PGK validate=6.5µM*;Pol kappa inh-2=24*
COc1ccc(/C=C2\C(=O)NC(=S)N(C)C2=O)cc1C,20µM*,30%,50µM*,50µM*,2.8µM*,?,.,.,.,.,.,.,PGK validate=4.1µM*
O=C1NC(=O)N(Cc2ccc(F)cc2)C(=O)/C1=C\c1ccoc1,32µM*,?,25µM*,?,22µM*,14µM*,19*,30*,.,5.4µM*,22%,3µM*,Pol kappa inh-2=17*
CN(C)c1ccc(/C=C/C=C/c2sc3ccccc3[n+]2C)cc1,?,?,-29%,?,-31%,?,.,.,.,.,.,.,
COC1C(O)C(C)OC(OC2C(Oc3cccc4c(O)c5c(=O)oc6ccc(C)c7c(=O)oc(c34)c5c67)OC(C)C(O)C2O)C1O (centres undefined),?,.,?,1.8µM*,10µM*,?,21*,43*,6*,19µM*,?,63%,Pol kappa inh-2=4.2*
CC(C)C[C@H](NC(=O)[C@H](Cc1ccccc1)NC(=O)CNC(=O)[C@H](C)NC(=O)[C@@H](N)Cc1ccc(O)cc1)C(=O)O,.,.,7%[19.4 µM],.,.,.,.,.,.,.,.,.,
CCOC(=O)C1CCCN(c2ccc([N+](=O)[O-])c3nonc23)C1 (centres undefined),?,14µM*,25µM*,?,35µM*,56µM*,38*,76*,67*,24µM*,i,24µM*,Pol kappa inh-2=84*
Cc1ccc(/C=C2/C(=O)NC(=O)N(Cc3ccc(F)cc3)C2=O)o1,.,25%,.,.,.,.,.,.,.,.,.,.,
CCOC(=O)c1ccccc1N,-7%,.,1%,-3%,-6%,9%,.,.,.,.,.,.,
